PubChem BioAssay (NCATS)
Where “and” joins values, the source holds several entries; their conditions need not be identical. Identical values can stand only once. Results filed as inconclusive are left out. Calls of active or inactive are those of the source. Unless noted, calls come from the whole dose curve; as a rule, active = well fitted curve in the direction sought with a large enough effect; inconclusive = small, poorly fitted or top-dose-only effect, or another doubt; inactive = no such curve, though single readings can be large; an effect the other way counts as inactive or inconclusive.

Assays:
[1] = qHTS Assay for Identification of Small Molecule Antagonists for NFkB Signaling Pathway (AID 895; active = well fitted inhibition curve with a large enough effect in the signal ratio, with a control signal flat, not every such curve was filed as active; the % refers to the signal ratio; note: % is set by controls: 0 for no effect and ±100 for the full control effect)
Summary of the method: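 ME-180 NFkB-bla cells (beta-lactamase under NFkB response element), plated overnight, treated with compound then 10 pM TNF alpha (about EC50) for 5 hrs at 37 C. LiveBLAzer FRET read at 460/530 nm emission, 405 nm excitation.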

[2] = biological target: Muscarinic acetylcholine receptor M1 (Rattus norvegicus) (UniProt P08482); assay: qHTS Assay for Antagonists of Acetylcholine Muscarinic M1 Receptor: Measurement of IP-One Response (AID 944); note: nearly all actives have a fitted effect of over 75% in size; note: potency is the fitted concentration of half-maximal effect
Summary of the method: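 Read-out: HTRF competition between d2-IP1 and Eu-cryptate anti-IP1 antibody, emission 620 and 665 nm. Stimulus was carbachol, EC80 (200 nM), for 30 min in M1-CHO cells (rat receptor), after 10 min compound pre-treatment.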

[3] = biological target: Muscarinic acetylcholine receptor M1 (Rattus norvegicus) (UniProt P08482); assay: qHTS Assay for Antagonists of Acetylcholine Muscarinic M1 Receptor: Kinetic Measurement of Intracellular Calcium Response (AID 943); note: nearly all actives have a fitted effect of over 75% in size; note: potency is the fitted concentration of half-maximal effect
Summary of the method: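 Read-out: peak over basal Fluo-4 fluorescence, kinetic at 1 Hz for 4 min after EC80 carbachol (100 nM final). Rat M1-CHO cells, dye loaded 1 h at 37C, compound added 10 min before agonist.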

[4] = biological target: Cytochrome P450 3A4 (Homo sapiens) (UniProt P08684); assay: qHTS Assay for Activators of Cytochrome P450 3A4 (AID 885); note: nearly all actives have a fitted effect of over 65% in size
Summary of the method: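 Luminescent readout of luciferin formed from 25 uM Luciferin-PPXE (KM level) by 20 nM CYP3A4 in 200 mM KPO4, with 60 min NADPH-driven reaction at room temperature after 10 min compound exposure. Ketoconazole (57 uM) defined 100% inhibition.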

[5] = Cell Viability - SH-SY5Y (AID 544); conditions: SH-SY5Y neuroblastoma cell viability; viability change, negative = cytotoxic: at 92.2 µM (top of the series);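 note: cells exposed to compound for 40 hours; 0% = DMSO alone and -100% = 100 µM tamoxifen; nearly all actives have a fitted effect of over 55% in size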
Summary of the method: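 SH-SY5Y, 1500 cells/well, 5 hr pre-incubation 37 °C; cpd 40 hr 37 °C; CellTiter-Glo 20 min RT; luminescence (ATP) read. qHTS concentration-response, Hill fit → AC50. Tamoxifen, doxorubicin as positive controls.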

[6] = Cellular Toxicity (caspase-3) Mesangial (AID 660);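 note: combined caspase 3 and 7 activity read by Caspase-Glo luminescence; cells exposed to compound for 16 h before the caspase read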
Summary of the method: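 Luminescent Caspase-Glo 3/7 readout (aminoluciferin substrate cleavage, 20 min RT) after 16 h compound exposure at 37 °C of normal human mesangial cells. Signal increase normalized between DMSO basal and 100 uM tamoxifen; Hill-equation AC50.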

[7] = MultiTox-Fluor Cytotoxicity Assay - LYMP1-001 - Live Cells (AID 947);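 note: 0% = DMSO only and full inhibition = tetraoctylammonium bromide control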
[8] = Cell Viability - LYMP2-021 (AID 974);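 note: compound exposure lasts 24 hours at 37 °C; % is set by controls: 0 for no effect and ±100 for the full control effect; nearly all actives have a fitted effect of over 55% in size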
Summary of the method: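 ATP luminescence (CellTiter-Glo, 30 min RT) after 24 h compound exposure at 37 C; 2500 human lymphoblastoid cells/well, 5 h settle beforehand. Cytotoxicity = concentration-dependent ATP drop, AC50 by Hill fit.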

[9] = biological target: Estrogen receptor (Homo sapiens) (UniProt P03372); assay: qHTS assay for small molecule antagonists of estrogen receptor alpha signaling (AID 588513; active = well fitted curve in the direction sought with a large enough effect in the signal ratio, with a control signal flat, not every such curve was filed as active; the % refers to the signal ratio; note: % is set by controls: 0 for no effect and ±100 for the full control effect)
Summary of the method: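 Beta-lactamase reporter, antagonist mode, HEK 293 GripTite cells; 0.5nM E2 stimulus, 18 h, 37 C; CCF4 dye 2 h RT; fluorescence. IC50 and efficacy from Hill fits, normalized to E2 and DMSO.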

[10] = biological target: Estrogen receptor (Homo sapiens) (UniProt P03372); assay: qHTS assay for small molecule agonists of estrogen receptor alpha signaling (AID 588514; calls by dose curve;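 note: 0% = vehicle only and 100% = reference agonist; nearly all actives have a fitted effect of over 70% in size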)
Summary of the method: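 Read-out: CCF4 fluorescence from a beta-lactamase reporter in ER-alpha-UAS-bla HEK 293 cells after 18 hrs of compound exposure at 37 C. Normalized to 20 nM 17-beta-estradiol (100%) and DMSO (0%).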

[11] = biological target: Glucocorticoid receptor (Homo sapiens) (UniProt P04150); assay: qHTS assay for small molecule antagonists of glucocorticoid receptor signaling (AID 588533; active = well fitted inhibition curve with a large enough effect in the signal ratio, with a control signal flat, not every such curve was filed as active; the % refers to the signal ratio;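 note: cells stimulated with 2 nM dexamethasone as agonist; % is set by controls: 0 for no effect and ±100 for the full control effect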)
Summary of the method: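 Antagonist-mode qHTS: compound titrations added to GRE-bla HeLa cells, then dexamethasone 2 nM final; 18 h, 37 C. CCF4 FRET fluorescence normalized to dexamethasone and DMSO; IC50 from Hill fit.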

[12] = biological target: Peroxisome proliferator-activated receptor delta (Homo sapiens) (UniProt Q03181); assay: qHTS assay for small molecule agonists of peroxisome proliferator-activated receptor delta signaling (AID 588534; calls by dose curve;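 note: 0% = DMSO basal wells and 100% = positive control agonist at 10 µM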)
Summary of the method: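 Titration series tested in agonist mode on beta-lactamase reporter cells; 18 hrs at 37 C after a 5 hr pre-incubation. Readout: CCF4 fluorescence, 2 hrs RT. Hill equation gives EC50 and maximal response.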

[13] = qHTS assay for small molecule antagonists of peroxisome proliferator-activated receptor delta signaling (AID 588535; active = well fitted inhibition curve with a large enough effect in the signal ratio, with a control signal flat, not every such curve was filed as active; the % refers to the signal ratio;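 for max response: cells co-treated with a PPAR-delta agonist as stimulator during compound exposure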); conditions: HEK293T PPARd-UAS-bla, beta-lactamase FRET ratio, 18 h; 460 nm channel
Summary of the method: (§1)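 Beta-lactamase reporter read-out (405 nm excitation, 460/530 nm emission) after CCF4 loading for 2 hrs at RT. HEK293T PPAR-delta-UAS-bla cells, 2% charcoal/dextran FBS, compounds for 18 hrs at 37 C. Hill fit gave IC50 and efficacy.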

[14] = biological target: Peroxisome proliferator-activated receptor gamma (Homo sapiens) (UniProt P37231); assay: qHTS assay for small molecule antagonists of peroxisome proliferator-activated receptor gamma signaling (AID 588537; active = well fitted inhibition curve with a large enough effect in the signal ratio, with a control signal flat, not every such curve was filed as active; the % refers to the signal ratio;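 note: reporter cells co-stimulated with 50 nM rosiglitazone agonist during compound treatment; % of control where 0% means no effect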)
Summary of the method: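 Read-out: CCF4 fluorescence (ex 405, em 460/530 nm) after 2 h at RT. Cells were HEK293 carrying a UAS-bla reporter and treated 16 h at 37 C with compound plus rosiglitazone (50 nM final). Normalized to rosiglitazone and DMSO.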

[15] = biological target: Voltage-gated inwardly rectifying potassium channel KCNH2 (Homo sapiens) (UniProt Q12809); assay: qHTS Assay for Small Molecule Inhibitors of the Human hERG Channel Activity (AID 588834);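 note: top concentration of the series differs between compounds; % is set by controls: 0 for no effect and ±100 for the full control effect; lower thallium flux fluorescence means stronger hERG block; nearly all actives have a fitted effect of over 50% in size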
Summary of the method: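 Thallium-flux (FluxOR) read-out on FDSS: fluorescence read 10 s before and 2 min after stimulation buffer. hERG-BacMam-transduced U2OS cells, compound exposure about 10 min. AC50 by standard Hill equation.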

[16] = biological target: Bile acid receptor (Homo sapiens) (UniProt Q96RI1); assay: qHTS assay for small molecule antagonists of farnesoid X receptor signaling (AID 588526; calls by dose curve; note: % is set by controls: 0 for no effect and ±100 for the full control effect)
Summary of the method: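 Antagonist mode: titrated compounds tested against chenodeoxycholic acid stimulation (normalized to 50 uM CDCA and DMSO) in GeneBLAzer HEK293T cells for 16 h. Beta-lactamase read by CCF4 fluorescence; IC50 from Hill fits.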

[17] = biological target: Peroxisome proliferator-activated receptor delta (Homo sapiens) (UniProt Q03181); assay: qHTS assay for small molecule antagonists of peroxisome proliferator-activated receptor delta signaling (AID 588535);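 for max response: cells co-treated with a PPAR-delta agonist as stimulator during compound exposure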
Summary of the method: as §1

[18] = qHTS assay for small molecule activators of the p53 signaling pathway (AID 651743; active = well fitted activation curve with a large enough effect in the signal ratio, not every such curve was filed as active; the % refers to the signal ratio; note: % of control where 0% means no effect); conditions: HCT-116 p53RE-bla, beta-lactamase FRET ratio, 16 h; activation: stronger effect = higher value
Summary of the method: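 Reporter: beta-lactamase driven by p53 response elements, stably integrated in HCT-116 cells. Cells seeded at 4,000/well, 5 h preincubation, compound (DMSO) 16 h at 37 C; B/G FRET substrate 2 h RT; fluorescence intensity read.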

[19] = qHTS assay for small molecule agonists of the antioxidant response element (ARE) signaling pathway (AID 651741; active = well fitted activation curve with a large enough effect in the signal ratio; the % refers to the signal ratio; note: % of control where 0% means no effect)
Summary of the method: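 HepG2 ARE-bla reporter cells, 2,000/well; 5 h settle at 37 C/5% CO2; compound pin transfer (23 nL, DMSO); 16 h at 37 C; LiveBLAzer B/G FRET substrate, 2 h RT; fluorescence intensity read.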

Chain of Peroxisome proliferator-activated receptor gamma (Homo sapiens) (P37231 whole entry, looked up): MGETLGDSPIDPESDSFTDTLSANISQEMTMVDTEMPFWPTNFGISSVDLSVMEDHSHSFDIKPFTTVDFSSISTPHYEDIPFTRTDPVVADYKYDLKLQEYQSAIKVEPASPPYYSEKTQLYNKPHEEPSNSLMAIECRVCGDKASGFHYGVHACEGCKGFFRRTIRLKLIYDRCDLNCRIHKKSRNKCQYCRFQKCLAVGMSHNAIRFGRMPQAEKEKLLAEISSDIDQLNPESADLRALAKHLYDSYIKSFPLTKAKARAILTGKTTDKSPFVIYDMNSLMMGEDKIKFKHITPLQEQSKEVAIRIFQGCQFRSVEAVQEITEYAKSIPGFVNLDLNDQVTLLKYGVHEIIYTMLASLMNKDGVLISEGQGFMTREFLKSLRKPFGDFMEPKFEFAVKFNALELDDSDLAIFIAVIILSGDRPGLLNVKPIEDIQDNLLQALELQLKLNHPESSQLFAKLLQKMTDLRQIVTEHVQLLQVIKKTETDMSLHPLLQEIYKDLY
Chain of Peroxisome proliferator-activated receptor delta (Homo sapiens) (Q03181 whole entry, looked up): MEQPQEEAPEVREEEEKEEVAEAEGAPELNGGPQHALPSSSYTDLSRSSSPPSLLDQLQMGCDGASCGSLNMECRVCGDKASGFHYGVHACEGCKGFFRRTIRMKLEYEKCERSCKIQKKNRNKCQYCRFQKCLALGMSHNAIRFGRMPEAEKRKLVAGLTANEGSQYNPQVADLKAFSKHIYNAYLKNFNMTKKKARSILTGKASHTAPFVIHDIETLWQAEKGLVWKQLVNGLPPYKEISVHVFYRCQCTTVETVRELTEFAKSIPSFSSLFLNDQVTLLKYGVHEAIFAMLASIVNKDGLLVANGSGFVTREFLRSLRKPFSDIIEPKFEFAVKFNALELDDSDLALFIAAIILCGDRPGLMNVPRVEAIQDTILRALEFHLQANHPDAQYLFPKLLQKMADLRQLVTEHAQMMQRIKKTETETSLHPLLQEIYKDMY
Chain of Cytochrome P450 3A4 (Homo sapiens) (P08684 whole entry, looked up): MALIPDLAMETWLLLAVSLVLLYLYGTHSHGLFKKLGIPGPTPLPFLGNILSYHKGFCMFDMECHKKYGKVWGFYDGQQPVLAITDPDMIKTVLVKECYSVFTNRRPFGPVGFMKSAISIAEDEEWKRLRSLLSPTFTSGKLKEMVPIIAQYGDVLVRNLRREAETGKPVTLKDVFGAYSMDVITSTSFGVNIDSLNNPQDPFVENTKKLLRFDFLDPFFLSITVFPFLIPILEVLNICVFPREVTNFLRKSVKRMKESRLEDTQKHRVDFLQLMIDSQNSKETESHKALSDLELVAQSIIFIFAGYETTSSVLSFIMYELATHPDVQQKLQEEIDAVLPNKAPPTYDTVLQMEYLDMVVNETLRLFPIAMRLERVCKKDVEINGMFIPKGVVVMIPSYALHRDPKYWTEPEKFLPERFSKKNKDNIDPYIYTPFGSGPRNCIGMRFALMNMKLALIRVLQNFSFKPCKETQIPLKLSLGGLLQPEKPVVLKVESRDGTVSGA
Chain of Muscarinic acetylcholine receptor M1 (Rattus norvegicus) (P08482 whole entry, looked up): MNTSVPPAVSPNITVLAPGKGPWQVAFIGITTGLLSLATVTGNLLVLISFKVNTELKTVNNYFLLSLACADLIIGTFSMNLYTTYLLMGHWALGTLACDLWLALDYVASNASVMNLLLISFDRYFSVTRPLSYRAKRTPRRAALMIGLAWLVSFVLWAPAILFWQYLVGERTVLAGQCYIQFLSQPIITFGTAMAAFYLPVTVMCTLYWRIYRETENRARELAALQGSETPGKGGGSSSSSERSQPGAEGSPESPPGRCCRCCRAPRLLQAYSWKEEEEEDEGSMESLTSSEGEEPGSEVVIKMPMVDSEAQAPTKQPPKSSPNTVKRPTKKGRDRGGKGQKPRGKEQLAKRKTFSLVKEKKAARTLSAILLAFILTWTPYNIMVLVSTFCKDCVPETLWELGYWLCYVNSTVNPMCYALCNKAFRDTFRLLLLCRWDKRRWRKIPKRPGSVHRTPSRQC
Chain of Glucocorticoid receptor (Homo sapiens) (P04150 whole entry, looked up): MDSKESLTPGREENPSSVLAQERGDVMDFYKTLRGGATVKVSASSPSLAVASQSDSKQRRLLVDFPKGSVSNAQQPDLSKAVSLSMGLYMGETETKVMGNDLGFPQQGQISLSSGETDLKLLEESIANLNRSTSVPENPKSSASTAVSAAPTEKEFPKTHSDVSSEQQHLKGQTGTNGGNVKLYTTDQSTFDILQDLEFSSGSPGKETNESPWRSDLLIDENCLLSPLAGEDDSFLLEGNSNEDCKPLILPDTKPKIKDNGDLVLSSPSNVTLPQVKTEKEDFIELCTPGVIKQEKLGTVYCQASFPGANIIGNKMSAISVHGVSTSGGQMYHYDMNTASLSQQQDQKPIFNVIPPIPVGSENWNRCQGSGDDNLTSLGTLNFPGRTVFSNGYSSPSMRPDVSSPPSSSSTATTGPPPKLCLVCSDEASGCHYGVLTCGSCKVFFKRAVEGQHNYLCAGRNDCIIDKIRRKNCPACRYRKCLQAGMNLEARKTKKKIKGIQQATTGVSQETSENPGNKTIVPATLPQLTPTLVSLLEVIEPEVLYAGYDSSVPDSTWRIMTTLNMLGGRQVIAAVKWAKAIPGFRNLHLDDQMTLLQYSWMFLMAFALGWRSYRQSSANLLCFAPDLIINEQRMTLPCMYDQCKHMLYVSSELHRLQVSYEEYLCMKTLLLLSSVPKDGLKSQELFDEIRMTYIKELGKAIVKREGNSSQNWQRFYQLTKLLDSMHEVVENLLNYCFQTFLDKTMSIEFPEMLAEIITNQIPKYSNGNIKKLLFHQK
Chain of Voltage-gated inwardly rectifying potassium channel KCNH2 (Homo sapiens) (Q12809 whole entry, looked up): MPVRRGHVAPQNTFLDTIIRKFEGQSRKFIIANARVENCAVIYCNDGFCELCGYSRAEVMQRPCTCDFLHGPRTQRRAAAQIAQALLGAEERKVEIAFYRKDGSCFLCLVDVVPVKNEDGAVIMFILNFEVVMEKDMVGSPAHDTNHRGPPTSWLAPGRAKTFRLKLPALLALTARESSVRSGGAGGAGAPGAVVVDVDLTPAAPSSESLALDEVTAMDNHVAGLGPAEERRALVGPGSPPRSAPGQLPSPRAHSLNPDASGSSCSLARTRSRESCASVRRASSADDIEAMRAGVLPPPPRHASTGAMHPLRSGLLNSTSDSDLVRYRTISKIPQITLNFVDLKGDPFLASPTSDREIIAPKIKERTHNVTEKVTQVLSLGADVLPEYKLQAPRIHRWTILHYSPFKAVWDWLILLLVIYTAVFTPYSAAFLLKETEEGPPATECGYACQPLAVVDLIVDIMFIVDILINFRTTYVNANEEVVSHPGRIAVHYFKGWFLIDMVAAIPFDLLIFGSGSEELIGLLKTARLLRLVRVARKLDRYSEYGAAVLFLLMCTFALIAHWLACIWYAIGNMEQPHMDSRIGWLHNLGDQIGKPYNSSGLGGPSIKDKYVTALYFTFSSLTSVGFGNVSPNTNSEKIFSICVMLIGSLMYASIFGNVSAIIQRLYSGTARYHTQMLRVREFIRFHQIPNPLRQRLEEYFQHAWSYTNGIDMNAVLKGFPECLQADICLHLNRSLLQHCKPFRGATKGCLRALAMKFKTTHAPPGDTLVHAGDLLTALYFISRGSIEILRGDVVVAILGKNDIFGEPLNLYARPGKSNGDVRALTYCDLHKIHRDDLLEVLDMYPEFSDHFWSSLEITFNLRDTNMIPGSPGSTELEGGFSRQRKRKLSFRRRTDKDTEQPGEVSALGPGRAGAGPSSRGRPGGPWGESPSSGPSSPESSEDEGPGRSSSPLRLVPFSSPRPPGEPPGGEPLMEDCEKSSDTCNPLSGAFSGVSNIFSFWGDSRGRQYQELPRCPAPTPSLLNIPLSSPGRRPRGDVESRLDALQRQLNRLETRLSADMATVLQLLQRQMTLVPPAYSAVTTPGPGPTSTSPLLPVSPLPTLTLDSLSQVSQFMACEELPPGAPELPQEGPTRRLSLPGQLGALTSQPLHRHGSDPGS
Chain of Estrogen receptor (Homo sapiens) (P03372 whole entry, looked up): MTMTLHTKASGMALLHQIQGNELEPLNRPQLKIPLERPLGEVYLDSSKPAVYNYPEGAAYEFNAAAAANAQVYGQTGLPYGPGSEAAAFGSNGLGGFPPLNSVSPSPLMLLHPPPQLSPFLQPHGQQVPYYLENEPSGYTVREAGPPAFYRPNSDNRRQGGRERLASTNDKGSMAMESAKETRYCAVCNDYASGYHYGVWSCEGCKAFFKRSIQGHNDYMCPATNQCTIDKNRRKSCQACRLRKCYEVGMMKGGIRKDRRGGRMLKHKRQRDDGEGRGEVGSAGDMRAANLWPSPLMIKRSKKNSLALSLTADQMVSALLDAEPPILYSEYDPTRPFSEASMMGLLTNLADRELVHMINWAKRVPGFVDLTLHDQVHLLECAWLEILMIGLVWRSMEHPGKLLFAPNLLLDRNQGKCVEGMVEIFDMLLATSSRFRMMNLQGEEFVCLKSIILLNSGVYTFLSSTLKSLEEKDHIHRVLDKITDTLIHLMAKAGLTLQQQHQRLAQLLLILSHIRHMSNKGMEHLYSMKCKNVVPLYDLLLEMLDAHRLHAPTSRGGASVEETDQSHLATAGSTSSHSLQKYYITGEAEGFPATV
Chain of Bile acid receptor (Homo sapiens) (Q96RI1 whole entry, looked up): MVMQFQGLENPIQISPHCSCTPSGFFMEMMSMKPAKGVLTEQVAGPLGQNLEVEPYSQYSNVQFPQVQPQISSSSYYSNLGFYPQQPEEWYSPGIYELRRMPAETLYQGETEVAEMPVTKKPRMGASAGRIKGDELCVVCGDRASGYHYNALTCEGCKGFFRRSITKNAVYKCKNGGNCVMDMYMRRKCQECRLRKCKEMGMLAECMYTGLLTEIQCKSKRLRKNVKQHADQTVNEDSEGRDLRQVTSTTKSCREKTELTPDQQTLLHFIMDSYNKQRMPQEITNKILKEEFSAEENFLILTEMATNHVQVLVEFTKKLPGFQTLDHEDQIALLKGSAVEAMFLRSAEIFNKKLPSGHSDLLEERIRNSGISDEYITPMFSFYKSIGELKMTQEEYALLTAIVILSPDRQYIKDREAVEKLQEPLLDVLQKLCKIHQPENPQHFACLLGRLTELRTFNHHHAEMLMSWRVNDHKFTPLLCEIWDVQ

CN1C[C@@H](CS(=O)(=O)N(C)C)C[C@H]2c3cccc4c3c(cn4C)C[C@@H]21
inactive: Potency [1] | Potency [2]

CCCN1CC[C@@H]2c3cc(O)ccc3CC[C@H]21
active: Potency [3] 14.1 µM | Potency [2] 14.1 µM
inactive: Potency [1]

NC(=O)CN1C[C@@H](O)CC1=O
inactive: Potency [2]

C[Se]C[C@@H](N)C(=O)O
inactive: Potency [4] | Potency [3] | Potency [2]

C[C@@]12CC[C@H]3[C@@H](CC[C@@H]4C[C@H](O)CC[C@]43C)[C@H]1CC[C@H]2O
inactive: Potency [4] | Potency [2]

CC(C)C[C@H](NP(=O)(O)O[C@@H]1O[C@@H](C)[C@@H](O)[C@@H](O)[C@H]1O)C(=O)N[C@@H](Cc1c[nH]c2ccccc12)C(=O)O
inactive: Potency [1] | Potency [3] | Potency [2]

N[C@H](CCl)C(=O)O
inactive: Potency [3]

ClC(Cl)Br
inactive: Potency [5] | outcome [6] | outcome [7] | Potency [8] | Potency [9] | Potency [10] | outcome [11] | outcome [12] | Potency [14] | Potency [15]
-6.86%: max response [13]

Nc1ccc(Cc2ccc(N)cc2)cc1
34.2% and -15.9%: max response [13]
inactive: outcome [6] | Potency [4] | outcome [7] | Potency [8] | outcome [16] | outcome [11] | outcome [12] | outcome [17] | Potency [14] | Potency [15] | activation [18] -1.69% and -2.54%

Clc1ccc(Cl)c(Cl)c1
inactive: Potency [5] | outcome [6] | outcome [7] | Potency [8] | outcome [12] | outcome [17] | Potency [14] | Potency [15] | Potency [19] | activation [18] -3.13% and -3.99%
-17.8% and 7%: max response [13]
